Assay results as given in PubChem BioAssay (NCI).
This is part of a sample that, as a whole, favours compounds with a hit. Of some 83,000 tested, about 20% had one in any assay.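 Treatment: one concentration, 48 hours, 96-well format. Scoring: percent growth, with anything below 10 considered active.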 Calls of active or inactive are those of the source.

The molecules below were run on SK-MEL-28 melanoma (assay: NCI-60 one-dose screen, 48 h (100 = growth as untreated, 0 = no growth, -100 = all killed)). Settings: 10 µM unless noted.

| Structure (SMILES) | growth |
| --- | --- |
| O=S(=O)(NCCNc1nccc(-c2c(-c3cccc(O)c3)nc3occn23)n1)c1ccccc1 | 34.1% (inactive) |
| COc1ccc(C(=O)c2cc(C)c(OC)c(C)c2)c(OC)c1N(C(=O)CCl)C(=O)CCl | 54% (inactive) |
| O=C(/C=C/c1ccc[nH]1)c1ccc(-n2ccc(C(F)(F)F)n2)c(F)c1 | 100% (inactive) |
| COc1ccc(C(=O)C2C(C#N)C(C#N)C3c4ccccc4C=CN23)cc1 (stereo not given) | 98.9% (inactive) |
| c1ccc(-c2cn3c(ccc4ccccc43)n2)cc1 | 68.5% (inactive) |
| CNC(=O)c1cccc(Cn2nc(C)c(NC(=O)c3ccc(COc4ccc(C(F)(F)F)cc4C)cc3)c2C)n1 | 70.5% (inactive) |
| COc1ccc(OC)c(-c2cc(-c3ccc(Cl)cc3)c3c(N)c(C(=O)c4ccc(Cl)cc4)sc3n2)c1 | 105% (inactive) |
| CCCOc1ccc(/C=N/Nc2cc(C)nc3ccc(Cl)cc23)cc1 | 64.8% (inactive) |
| O=C(Cc1ccccc1)NNc1nc(Cl)nc(N2CCN(C(c3ccccc3)c3ccccc3)CC2)n1 | 101% (inactive) |
| C#CCNC(=O)[C@H](Cc1ccccc1)NC(=O)[C@]12CC[C@@H](C(=C)C)[C@@H]1[C@H]1CC[C@@H]3[C@@]4(C)CCC(=O)C(C)(C)[C@@H]4CC[C@@]3(C)[C@]1(C)CC2 | 98.1% (inactive) |
